Assay results reported in PubChem BioAssay AID485273 (Sanford-Burnham Center for Chemical Genomics, 2010).
The whole screen tested about 330,000 compounds, of which about 1,500 (0.45%) were called active. Many of the other results were omitted from the sample, so actives are more common in it than they were. Values without a mark were called inactive. Cut-off read from the data, not from the text of the source: active = inhibition above about 45% (passing the limit was not always enough); inconclusive = no clear call, values can overlap the other calls.

biological target: Ubiquitin-conjugating enzyme E2 N (Homo sapiens) (UniProt P61088); assay: blockers of UBC13 ubiquitin chain synthesis – biochemical, TR-FRET, uHTS, primary screen (AID 485273); settings: UBC13 polyubiquitin chain formation, at 20 µM, hits give high values
Sequence (P61088 whole entry, looked up): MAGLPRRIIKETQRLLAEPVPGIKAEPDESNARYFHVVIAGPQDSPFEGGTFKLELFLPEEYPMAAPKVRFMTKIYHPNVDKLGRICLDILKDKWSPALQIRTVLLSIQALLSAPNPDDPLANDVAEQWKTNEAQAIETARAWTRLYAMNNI

Q: With `CNCC(O)c1cc(F)c(OCc2ccccc2)c(OCc2ccccc2)c1F` (stereo not given) as the compound, how does the inhibition read?
A: 69.2% (active)

Q: For `CCN(N=Nc1nonc1OC)c1nonc1OC`, which inhibition is on record?
A: -6.3%

Q: With `CCCC[N+]1(C)C2CC(OC(=O)C(CO)c3ccccc3)CC1C1OC12` (stereo not given) as the compound, how does the inhibition read?
A: 1.6%

Q: Which inhibition does the source give for `CCOC(=O)c1c(C)c(C(=O)N2CCC3(CC2)OCCO3)c(C)n1CC` here?
A: -14.5%

Q: Which inhibition does the source give for `O=C1NC(=O)C(CCc2ccccn2)(Cc2cccc(Cl)c2Cl)C(=O)N1c1ccc(Br)cc1` (stereo not given) here?
A: 0.9%
